# Test results: ChEMBL document CHEMBL3988442, “University of Dundee, Small-Polar-MMV Screening Library” (2021)
# About 13,000 (27%) of roughly 48,000 compounds showed an effect of 50% or more. This is one part of the list.
# Test system: Wolbachia pipientis
# Experiment: Anti-Wolbachia Cell-Based Screen
# Assay type: functional
# Design: scale not given: in the data most compounds retested in dose-response had high values
# Conditions: 5 µM
row,SMILES,Percent Effect
1,CC(C)N1CCN(C(=O)C(C)n2cncn2)CC1 (stereo unspecified),90.2%
2,Cc1ccc(-c2nc(CNS(=O)(=O)N(C)C)[nH]c2-c2ccccn2)cc1,19.45%
3,COc1ccnc(N2CCC3(CCCN(CC4CC4)C3=O)C2)n1 (stereo unspecified),-5.296%
4,CC1CCN(c2ccnc3ccc(Br)cc23)CC1,-3.339%
5,O=C(NCc1cccs1)[C@H]1CO[C@H]2CCN(C3CCCC3)C[C@H]2C1.O=C(O)C(F)(F)F,106.7%
6,CC(C)c1csc(C2CCCN(C(=O)c3ccc(=O)n(C)c3)C2)n1 (stereo unspecified),2.326%
7,CNC(=O)c1cccc(CCNc2ncc(Br)cn2)c1,-10.19%
8,O=C(NCCc1nncn1C1CC1)C1SCCc2sccc21 (stereo unspecified),-5.898%
9,c1ccc2c3c([nH]c2c1)C(c1nn[nH]n1)CCC3 (stereo unspecified),118.9%
10,Cn1ncnc1CCNC(=O)c1cc(Cl)c(Cl)n1C,-10.92%
11,Cc1cc(C(F)(F)F)nc(CNC(=O)CCCN2CCCCC2)n1,-0.7363%
12,OCCCN1CCc2[nH]nc(C(c3ccccc3)c3ccccc3)c2C1,-10.74%
13,Cc1nc(CN2CCC(NS(C)(=O)=O)CC2)co1,-13.72%
14,CC(C)Oc1cccc(C(=O)C2CCCN(C(=O)c3ccnn3C)C2)c1 (stereo unspecified),-5.247%
15,Cc1cc(NC(=O)c2ccc(C)c(F)c2)[nH]n1,2.098%
16,Cc1ccc(C(=O)N2CCO[C@H]3[C@H](OCCN(C)C)CC[C@@H]32)cn1,110.3%
17,CN(Cc1ccccn1)C(=O)[C@H]1CO[C@H]2CCN(CC3CC3)C[C@H]2C1.O=C(O)C(F)(F)F.O=C(O)C(F)(F)F,99.36%
18,O=C(CNc1cc2c(cc1Cl)OCCO2)NCC(F)(F)F,19.2%
19,Cn1cccc1C(=O)N1CCCCC1c1[nH]ncc1S(C)(=O)=O (stereo unspecified),102.3%
20,CCN(C(=O)c1nc2c(s1)CCCN2Cc1ccccc1)C(C)C,-4.382%
21,Cc1cc(C)n2ncc(CN3CCC(Cn4cc(CO)nn4)CC3)c2n1,8.529%
22,Cc1nc(CN2CCN(C(=O)CC(C)(C)c3ccccc3)CC2)no1,6.376%
23,CC1CCC2(CC1)Nc1ccccc1CO2 (stereo unspecified),93.91%
24,CC(C)Nc1cc(N2CCCC3(CN(C)C(=O)O3)C2)ncn1 (stereo unspecified),-4.728%
25,CCC(Nc1nnnn1-c1ccccc1)C(=O)Nc1nc(C)cs1 (stereo unspecified),23.33%
26,O=C1CC[C@H]2CN(c3ncc(F)cn3)CC[C@H]2N1CCc1c[nH]cn1,-5.494%

row,SMILES,Percent Effect
1,Cc1nn(CC(=O)N2CCN(Cc3cnn(C)c3C)CC2)cc1Br,123%
2,CCC(C)N(Cc1cccnc1)C(=O)CCSC (stereo unspecified),-1.177%
3,Cc1ccc(C(=O)N2CCC3(CC(N(C)c4ccncn4)C3)C2)cn1 (stereo unspecified),100.9%
4,Cc1cccc(C(C)CNS(=O)(=O)CCCC#N)c1 (stereo unspecified),5.748%
5,CCOC(=O)CN1CC(c2nc(-c3ccsc3)no2)C1.O=C(O)C(=O)O,-3.591%
6,Cc1cnn(CCNCCCOc2ccccc2)c1,2.655%
7,Clc1ccc2[nH]c3c(c2c1)CCCC3c1nn[nH]n1 (stereo unspecified),91.29%
8,CN(Cc1ccco1)C[C@H]1OC[C@@H]2CCN(Cc3ccncc3)C[C@@H]21.O=C(O)C(F)(F)F.O=C(O)C(F)(F)F.O=C(O)C(F)(F)F,-1.908%
9,Cc1csc([C@@H]2C[C@@H]3CCN(Cc4cnn(C)c4)C[C@H]3O2)n1,-7.419%
10,CNS(=O)(=O)c1ccc(CN2CCCN(Cc3ccncc3)CC2)cc1,21.96%
11,Cc1cnc(C(=O)N2C[C@H](N3CCOCC3)[C@@H]3OCCC[C@@H]32)cn1,115.1%
12,Cc1nc2c(c(=O)n1C)CCN(C(=O)CCc1ccccn1)CC2,-4.884%
13,COc1nn(C)c2c1CCCN(C(=O)c1cccc3cccnc13)C2.O=C(O)C(F)(F)F,97.34%
14,Cn1ccnc1C1CCN(CCC2CCOC2)CC1 (stereo unspecified),-2.458%
15,O=C(Cn1cnc(-c2ccccc2)cc1=O)Nc1ccncc1,13.41%
16,O=C(O)C(F)(F)F.O=S(=O)(NCC1OCCc2cn(CC3CCOCC3)nc21)C1CC1 (stereo unspecified),-11.9%
17,Cc1nn(C)c2nc(NC3CCNCC3)sc12,10.32%
18,O=C1NCC2(CCCN(C(=O)Nc3ccc4scnc4c3)CC2)O1 (stereo unspecified),-9.08%
19,CC(=O)c1cnc(NCCN2CCCC2)nc1C,107.9%
20,Cc1nccn1CCC1CCCCN1C(=O)c1ccc2[nH]nnc2c1 (stereo unspecified),-0.5329%
21,Cc1cnn(CC2CCCCN2C(=O)c2cnc3n[nH]c(C)c3c2)c1 (stereo unspecified),131.8%
22,Cc1nc(-c2ccccc2)sc1C(=O)NCCNc1ncccn1,2.127%
23,Cc1ccc([C@@H]2CN(C(=O)c3cccnn3)C[C@H]2NC(=O)C2CC2)cc1,2.45%
24,CCS(=O)(=O)c1ccc(N2CCC(N)CC2)cc1,-6.106%
25,Cc1ccc(CN2CCC3(CCCN(Cc4ccc(F)c(F)c4)C3)C2)o1 (stereo unspecified),-5.305%
26,CCCc1n[nH]c(C2CN(CC(=O)N(C)Cc3ccco3)CCO2)n1 (stereo unspecified),-31.39%

row,SMILES,Percent Effect
1,O=C(Nc1ccc2c(c1)OCCO2)c1ccc(=O)[nH]n1,99.56%
2,Cc1ccc(S(=O)(=O)N2CSCC2C(=O)N(C)C2CC2)cc1Cl (stereo unspecified),4.535%
3,CC(=O)N1C[C@H](NS(=O)(=O)N2CCCC2)[C@@H](c2ccc(C)o2)C1,-3.445%
4,CCN1CCCC(C)(C(=O)NCCCc2nc(C)cs2)C1 (stereo unspecified),-10.41%
5,CC[C@@H]1N(Cc2nccs2)CCC[C@]12CCC(=O)N2CCOC.O=C(O)C(F)(F)F,100.4%
6,CC1CN(C)CCN1C(=O)c1ccc(-n2cnnc2)cc1 (stereo unspecified),-8.678%
7,CC1(C)CN(Cc2ccncc2)CCS1(=O)=O,93.26%
8,COc1ccc(Cc2ncc3c(n2)CN(C(=O)C(C)(C)C)C3)cc1,-16.53%
9,O=S(=O)(c1cccs1)N1Cc2nc(COCC3CC3)oc2C1,96.89%
10,COCc1nc(CNC2CCC3(CCNCC3)CC2)no1,-7.512%
11,CCOC(=O)C1CCCN(c2nccc(-n3nc(C)cc3C)n2)C1 (stereo unspecified),112.5%
12,CCS(=O)(=O)N1CCc2c(nc(C3CCCN3)nc2NC)C1.Cl (stereo unspecified),89.89%
13,CN(C)c1ncnc2c1CCN(Cc1nccs1)CC2.O=C(O)C(F)(F)F,13.78%
14,CS(=O)(=O)N1CC(c2ncn3ccccc23)C1,16%
15,Cc1nn(C)c(N(C)C)c1CNCc1ccccc1CN(C)C,13.98%
16,CCc1noc(CNc2ccc(F)cc2OCC2CC2)n1,-5.752%
17,Cc1cc(CNC(=O)CC2CN(C(=O)OC(C)(C)C)C2)ccc1F,-41.83%
18,COC(=O)C(c1cc(F)ccc1F)N(C)C(=O)c1ccnc(C)n1 (stereo unspecified),4.378%
19,CC(C)(C)CN1CCOC[C@H]1c1nc(-c2cccc(F)c2)c[nH]1,4.483%
20,C/C(NC(=O)c1cccs1)=C1\C(=O)C[C@@H]2[C@H]1C2(C)C,112.6%
21,Cc1cccc(N2CCC(N3CCCC4(CN(C)C(=O)O4)C3)CC2)c1C (stereo unspecified),11.85%
22,CCc1cccc(NS(=O)(=O)c2cc(C)c(C(=O)O)s2)c1,-4.966%
23,CNC(=O)NC(=O)CSc1ccc2c(c1)CCC2,-2.658%
24,O=C(C[S+]([O-])Cc1ccc(F)cc1Cl)N1CCc2sccc2C1 (stereo unspecified),-9.716%
25,Cc1cc(CCC(=O)N2CCOCC2)ccc1Br,7.033%
26,Cc1nc(CN(C)C2CCCN(c3cccnn3)C2)nc2ccccc12 (stereo unspecified),87.46%

row,SMILES,Percent Effect
1,COCCC1(CO)CCCN(Cc2cc(C(F)(F)F)ccc2F)C1 (stereo unspecified),0.6502%
2,Cc1ccccc1NC(=O)N1CC[C@@H]2CN(C)S(=O)(=O)[C@@H]2CC1,-6.47%
3,CCC(NC(=O)c1ccc(COC)o1)c1nc(C(F)(F)F)cs1 (stereo unspecified),-11.95%
4,CCn1ccnc1CNc1nccc(-c2cn(C)nc2C)n1,-3.456%
5,O=C(O)c1cc(NS(=O)(=O)c2cccc(Cl)c2F)ccc1Cl,-8.503%
6,CCN(CC)c1ncccc1CNC(=O)c1cnn(CC)c1,-6.3%
7,Cc1cc(N)nc(SC2CCCN(Cc3ccccc3)C2=O)n1 (stereo unspecified),-26.38%
8,Nc1cnc(-c2ccc(F)cc2Cl)cn1,2.9%
9,COC(=O)CS(=O)(=O)CCC(=O)N1CCCC1c1ccsc1 (stereo unspecified),0.3686%
10,CC(C)N1CCCC(N2CCOC3(CCCC3)C2)C1=O (stereo unspecified),-1.206%
11,O=C(c1ccoc1)N1CC[C@H]2C[C@@H](c3nnc(C4CC4)o3)O[C@@H]2C1,103%
12,CC1CCCN(S(=O)(=O)NCc2ccccc2Cn2cncn2)C1 (stereo unspecified),105.5%
13,CC(C)(C)n1nc(C2CC2)cc1C(=O)NCC1(C(N)=O)CCOCC1,3.596%
14,Cc1cc2nc(C(C)C)cc(NCC(c3ccccn3)N(C)C)n2n1 (stereo unspecified),15.65%
15,Cc1nnc2n1CCN(Cc1nc3ccccc3o1)C2,13.24%
16,Cc1ccc(CN2CCn3cc(CN4CCN(C)CC4)nc3C2)cc1.O=C(O)C(F)(F)F.O=C(O)C(F)(F)F.O=C(O)C(F)(F)F,108%
17,Cn1c(=O)c2c(n3ncnc13)NC(=O)CC2c1ccc(F)cc1 (stereo unspecified),107.2%
18,Cc1cc2c(cc1C)C(NC1CC1)CCCO2 (stereo unspecified),-4.167%
19,CCN1CCN(C(=O)c2cc(NC(=O)c3ccccc3)n(C)n2)CC1,93.08%
20,O=C(NCc1nc2ccccc2[nH]1)c1cnn2c1OCCC2,8.573%
21,CCCN1CCCC2(CCN(S(=O)(=O)N3CCC(OC)CC3)C2)C1=O (stereo unspecified),-17.89%
22,O=C(CCc1nnc2ccccn2c1=O)NCc1ccc2c(c1)OCO2,110.3%
23,O=C(O)C(F)(F)F.c1cnn(Cc2nnc3n2CCCN(CC2CCOCC2)C3)c1,-9.289%
